Results on 38 compounds are retold here after PubChem BioAssay (NCI).

Structures are written as SMILES. “And” between values parts separate entries of the source, which are not always exact repeats. Equal entries are not always repeated. About 83,000 compounds went through this panel and 20% of them were active in at least one assay; those are over-represented in the sample as a whole.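 Plates (96-well) were seeded with cells, treated with compound at one concentration, and incubated for 48 hours before percent growth was determined.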 The source made the active and inactive calls.

In the first assay the test system is HOP-92 NSCLC. The assay can be described thus: NCI-60 one-dose screen, 48 h (100 = growth as untreated, 0 = no growth, -100 = all killed). To be noted: 10 µM. On the procedure:
Growth inhibition of the HOP-92 human Non-Small Cell Lung tumor cell line is measured as a screen for anti-cancer activity. Cells are grown in 96 well plates and exposed to the test compound for 48 hours. Compounds are tested at a single concentration, which is 10^-5 M for most compounds. The reported endpoint is percent growth (GI% or GIPRCNT), where numbers from 0 - 100% represent growth inhibition, and numbers from -100% - 0 represent cell death. For example, a value of 40 represents 60% growth inhibition. A value of 0 means no net growth occurred over the course of the experiment. A value of -40 indicates 40% of cells at the beginning of the experiment died by the end of the experiment. A value of -100 means all cells are dead at the end of the experiment.
NCI-60 Human Tumor Cell Lines Screen was performed using the standard one-dose NCI protocol, which is described in more detail at https://dtp.cancer.gov/discovery_development/nci-60/default.htm.
Compounds with GIPRCNT values below 10 were considered active. Activity score was based on GIPRCNT using the following formula: […]
Score is 0 for GIPRCNT values of 100 or above, 50 for GIPRCNT values of 0, and 100 for GIPRCNT values of -100.
For the compound `O=C(O)c1c(Cl)c(Cl)c(Cl)c(Cl)c1-c1c2cc(I)c(=O)c(I)c-2oc2c(I)c(O)c(I)cc12`, the growth is 125% (inactive) and 43.3% (inactive) and -9.83% (active). As for `O=C(Nc1cccc(Br)c1)Oc1cccc2cccnc12`, the growth was 83% (inactive).

Staying with this assay, now noted: 10 µM unless noted.
In the case of `CC1OC(OC2C(OC3CCC4(C)C(CCC5(C)C4CC=C4C6CC(C)(C)CCC6(CO)C(O)CC45C)C3(C)C)OC(C(=O)O)C(OC3OC(COC4OC(CO)C(O)C(O)C4O)C(O)C(O)C3O)C2O)C(O)C(O)C1O` (stereo not given), the growth is -38.7% (active). Take `O=C(Nc1ccc(F)cc1)ON=C1CCCCC1`: the growth is 108% [100 µM] (inactive). Consider `CCN(CC)CC(C)(C)C(=O)/C=C/c1ccc(Cl)c(Cl)c1`, for which the growth is -3.59% (active). As to `CCOC(=O)c1c(C)[nH]c(CO)c1C`, the growth is 101% (inactive).

As for `O=C1OCc2cccc3cccc1c23`, the growth was 80.8% (inactive). For the compound `CCCCCCCCCCCCCCNCc1ccccc1`, the growth was 48.8% (inactive). Still for that read-out and setting: the value for `O=C(Oc1cccc2cccnc12)c1ccccc1` was 91% (inactive) and 110% (inactive); that for `CC1SC(=S)N(c2ccc(Cl)cc2)C1=O` (stereo not given) was 77.6% (inactive). As to `O[C@H]1[C@H]2c3cc4c(cc3CN3CCC(=C[C@@H]1O)[C@H]23)OCO4`, the growth was -3.91% (active). As for `Cc1ccc(N=C=C(c2ccccc2)c2ccccc2)cc1`, the growth was 79.2% (inactive). With `CCCCCCCCCCCCCCCCCCOP(=O)([O-])OC1CC[N+](C)(C)CC1`, the growth is -25.3% (active). For the compound `O=C1N[C@H]2[C@H](CS[C@H]2CCCCC(=O)N(CCP(c2ccccc2)c2ccccc2)CCP(c2ccccc2)c2ccccc2)N1`, the growth is 56.1% (inactive).

For `CCOc1ccc(-c2nc3ccc(-c4nc5ccc(N6CCN(C)CC6)cc5[nH]4)cc3[nH]2)cc1`, the growth was -56.3% (active).

For `C=CCOc1ccc(N=NC(C#N)C#N)cc1`, the growth was -13.1% (active). Same read-out and setting: the value for `O=C1c2ccccc2C(=O)c2sc(Nc3ccc(Cl)cc3)nc21` was 59.1% (inactive).

For the compound `N#CSCc1ccc(Cl)c(CSC#N)c1`, the growth is -4.43% (active). Turning to `Oc1c(Cl)c2ccccc2c2ccccc12`, the growth is 109% (inactive).

Regarding `O=C(/C=C\c1cc(Br)ccc1O)/C=C/c1cc(Br)ccc1O`, the growth was -40.1% (active). As for `NC(N)=N/N=C/c1ccc([N+](=O)[O-])o1`, the growth is 106% (inactive). Still for that read-out and setting: the value for `CN(C)CCOc1ccc2c(c1)C(=O)/C(=C\c1ncc([N+](=O)[O-])n1C)C2` was -54.3% (active). On the same count and under the same terms, the value for `O=C(Nc1ccccc1)c1cc(Cl)ccc1O` was 14.5% (inactive); that for `CC(=Nc1ccc(N(C)C)cc1)c1ccccc1` was 30.8% (inactive). The same measure, in the same setting: the figure for `Oc1c(Cl)cc(Cl)c2cccnc12` is 49.7% (inactive); for `CNc1ccc(N)cc1` it is 135% (inactive). On to `Cc1cc(C(C)(CC(C)C)c2ccc(O)c(C)c2)ccc1O`, for which the growth is 88.3% (inactive). On to `N#CC1C(=O)SC2c3ccccc3C(=O)c3ccccc3C12` (stereo not given), for which the growth is 71.8% (inactive). Turning to `O=C(/C=C/C=C/c1ccccc1)c1ccco1`, the growth was 96.1% (inactive). Consider `COc1ccccc1/C=C\C(=O)c1ccccc1`, for which the growth is 16.3% (inactive). With `CCOC(=O)/C=C/c1ccc([N+](=O)[O-])o1`, the growth was 47.6% (inactive).

Turning to `NC(=S)N/N=C/c1ccc(Cl)s1`, the growth is 97.5% (inactive). Consider `CC(=O)C(=Cc1ccc(C=C(C(C)=O)C(C)=O)cc1)C(C)=O`, for which the growth was 81.6% (inactive). On to `CCC(=O)Sc1ccccc1C(=O)Nc1ccc(Cl)cc1`, for which the growth was 16.3% (inactive). On the same count and under the same terms, the value for `CN(C)c1ccc(/C=N/N=C(\C#N)[S][Sn]([Cl])([c]2ccccc2)[c]2ccccc2)cc1` was -15.6% (active).

With `O=C(CC1(O)C(=O)Nc2c(Cl)ccc(Cl)c21)c1ccc(Cl)cc1Cl` (stereo not given), the growth was 92.5% (inactive). For the compound `Cc1c2ccccc2c(C)c2c1ccc1ccccc12`, the growth is 88.6% (inactive). On the same count and under the same terms, the figure for `CCOC(=O)/C(=C\c1ccc(-c2ccccc2)cc1)C(C)=O` is 101% (inactive).

The same assay, now with this note: 100 µM.
As for `O=C(O)c1c(Cl)c(Cl)c(Cl)c(Cl)c1-c1c2cc(I)c(=O)c(I)c-2oc2c(I)c(O)c(I)cc12`, the growth was -22.3% (active). Regarding `O=C(Nc1cccc(Br)c1)Oc1cccc2cccnc12`, the growth was 49.2% (inactive).
